Values without a mark were called inactive. The call rests on the fitted dose curve; in most records, active means well fitted inhibition curve with a large enough effect in the repeat runs (not every such curve was filed as active); inconclusive means weak or mixed curves; inactive means flat fitted curve, though single readings scatter.
The compounds below were run against Thyrotropin-releasing hormone receptor (Homo sapiens) (UniProt P34981) (assay: qHTS assay to identify small molecule antagonists of the thyrotropin-releasing hormone receptor (TRHR) signaling pathway (AID 1346877)). Details: TRHR-HEK293, TRH-induced calcium fluorescence, antagonist mode; series mostly up to 51.3 µM; activity, negative = inhibition: at the top concentration.
Sequence of Thyrotropin-releasing hormone receptor (Homo sapiens) (P34981 whole entry, looked up): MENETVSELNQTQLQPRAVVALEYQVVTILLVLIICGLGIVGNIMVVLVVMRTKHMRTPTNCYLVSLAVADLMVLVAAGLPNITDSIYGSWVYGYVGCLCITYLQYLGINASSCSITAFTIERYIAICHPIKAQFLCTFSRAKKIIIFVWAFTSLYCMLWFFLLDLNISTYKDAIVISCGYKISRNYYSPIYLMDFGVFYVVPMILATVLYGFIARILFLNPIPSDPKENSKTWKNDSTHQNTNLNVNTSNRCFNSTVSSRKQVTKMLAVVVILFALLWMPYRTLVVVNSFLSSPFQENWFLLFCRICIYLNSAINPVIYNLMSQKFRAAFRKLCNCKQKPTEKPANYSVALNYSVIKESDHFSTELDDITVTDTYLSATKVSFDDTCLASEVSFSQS
From the text: National Center for Advancing Translational Sciences [NCATS]
NIH Chemical Genomics Center [NCGC]
U.S. Environmental Protection Agency [EPA]
National Institutes of Environmental Health Sciences [NIEHS]
National Toxicology Program [NTP]
U.S. Food and Drug Administration [FDA]
Thyrotropin-releasing hormone (TRH) receptor (TRHR) is a G-protein-coupled receptor which binds the tripeptide thyrotropin releasing hormone. TRHR is found in the brain and, when bound by TRH, acts (through phospholipase C) to increase intracellular inositol trisphosphate. It plays a crucial role in the anterior pituitary where it controls the synthesis and secretion of thyroid stimulating hormone and prolactin. The TRHR-Hek293 assay is a cell-based assay, and it has the potential to screen G protein-coupled receptors. A compound/drug can either activate (agonist) or suppress (antagonist) GPCRs that can be monitored by levels of intracellular calcium. In this assay, the Tox21 10K compound library was screened to identify potential TRHR antagonists.
Tox21 Assay Protocol Summary:
The TRHR-Hek293 cells were dispensed at 1500cells/4uL/well in 1536-well black-clear bottom plates using a Multidrop dispenser. After the assay plates were incubated at a 37 C/5% CO2 incubator for 18 hours, 4 uL of Dye-Loading Solution was added to each well. The plates were incubated at 37 C for 2 hours. For agonist mode, 23 nL of compounds dissolved in DMSO, positive controls or DMSO only was transferred to the assay plate by a pin tool. The fluorescence intensity in the plates was measured using FDSS 7000EX kinetic plate reader for 3 min at 1 sec intervals. For antagonist mode, 23 nL of compounds dissolved in DMSO, positive controls or DMSO only was transferred to the assay plate by a pin tool. After 5 min incubation at room temperature, 1 uL of TRH was added on the top of the cell/compound mixtures to achieve a final agonist concentration of 1 nM. The fluorescence intensity in the plates was measured using FDSS 7000EX kinetic plate reader for 3 min at 1 sec intervals. Each test compound was measured at 15 concentrations and in triplicates.
For `COc1ccc(C(=O)N2CCN(CC(=O)N3CCOCC3)CC2)cc1`, the “activity, negative = inhibition” value was 0.21% [at 23.6 µM]. In the case of `CCc1c(C(=O)NN2CCCCC2)nn(-c2ccc(Cl)cc2Cl)c1-c1ccc(Br)cc1`, the “activity, negative = inhibition” value is reported as 0.347%. In the case of `CCC(C)c1cc(C(C)(C)C)c(O)c(C(C)(C)C)c1` (stereo not given), the “activity, negative = inhibition” value is reported as 0.67%. For `Nc1ncn([C@H]2C[C@H](O)[C@@H](CO)O2)c(=O)n1`, the “activity, negative = inhibition” value was 5.76% [at 23.6 µM]. In the case of `O=C(O)c1ccc(S(=O)(=O)O)cc1C(=O)O`, the “activity, negative = inhibition” value is reported as -1%. For `CCCCCCCCCCCCCCCCCCOS(=O)(=O)O`, the “activity, negative = inhibition” value was -27.1%. In the case of `CCCCCC[C@@H](O)C/C=C\CCCCCCCC(=O)OC`, the “activity, negative = inhibition” value is reported as -3.38%. With `CC(=O)c1ccc2c(c1)N(CCCN(C)C)c1ccccc1S2` the “activity, negative = inhibition” value was 0.424% [at 23.6 µM]. With `O=C(Cl)c1cc(C(=O)Cl)cc(C(=O)Cl)c1` the “activity, negative = inhibition” value was -1.27%. With `CN(Cc1ccc(C(C)(C)C)cc1)Cc1cccc2ccccc12` the “activity, negative = inhibition” value was -0.429% [at 23.6 µM]. For `CCOc1ccc(N)c([N+](=O)[O-])c1`, the “activity, negative = inhibition” value was 9.48%. In the case of `CCOC(=O)Cc1cccc2ccccc12`, the “activity, negative = inhibition” value is reported as -5.54%. With `C[C@H]1C[C@H]2[C@@H]3CCC4=CC(=O)C=C[C@]4(C)[C@@]3(Cl)[C@@H](O)C[C@]2(C)[C@@]1(O)C(=O)CO` the “activity, negative = inhibition” value was -9.05% [at 23.6 µM]. `CN(C)c1ccc(C(c2ccccc2)c2ccc(N(C)C)cc2)cc1` was tested, and the “activity, negative = inhibition” value was -2.88%. `CCCCCCCCCCCCCCOS(=O)(=O)O` was tested, and the “activity, negative = inhibition” value was -19.5%. In the case of `O=C(O)c1ccco1`, the “activity, negative = inhibition” value is reported as 0.404%. With `NC(N)=NCCC[C@H](N)C(=O)O` the activity, negative = inhibition was -3.14% [at 4.65 µM]. For `CCCCCCCCO[C@@H]1O[C@H](CO)[C@@H](O)[C@H](O)[C@H]1O`, the “activity, negative = inhibition” value was 1.91%. `NC(=O)C(c1ccccc1)(c1ccccc1)[C@@H]1CCN(CCc2ccc3c(c2)CCO3)C1` was tested, and the “activity, negative = inhibition” value was -4.32% [at 23.6 µM]. For `CCCC(=O)Nc1ccc(O)c(C(C)=O)c1`, the “activity, negative = inhibition” value was 0.342% [at 23.6 µM]. In the case of `Nc1ccc([N+](=O)[O-])c(C(F)(F)F)c1`, the “activity, negative = inhibition” value is reported as -3.67% [at 23.6 µM]. `COc1cc(Cl)c(OC)cc1N` was tested, and the “activity, negative = inhibition” value was 1.23%. In the case of `O=C(OCCc1ccccc1)c1ccccc1`, the “activity, negative = inhibition” value is reported as -22.2%. In the case of `C/C=C(/C(=C/C)c1ccc(OC(C)=O)cc1)c1ccc(OC(C)=O)cc1`, the “activity, negative = inhibition” value is reported as -6.03% [at 23.6 µM]. With `CCCCCCCC/C=C\CCCCCCCC(=O)OCC` the “activity, negative = inhibition” value was -0.707%. With `C=CC(=O)OCCOCCOC(=O)C=C` the “activity, negative = inhibition” value was 1.12%. `CC/C=C\CCOC(=O)CC` was tested, and the “activity, negative = inhibition” value was -0.339%. In the case of `CCn1cc(C(=O)O)c(=O)c2cnc(N3CCNCC3)nc21`, the “activity, negative = inhibition” value is reported as -2.13% [at 23.6 µM]. `OC(C#CCN1CCCC1)(c1ccccc1)c1ccccc1` was tested, and the “activity, negative = inhibition” value was 3.91% [at 23.6 µM]. `COC(C)OC` was tested, and the “activity, negative = inhibition” value was -5.06%. In the case of `CCC(C)O` (stereo not given), the “activity, negative = inhibition” value is reported as 1.6%. With `O=C(O)c1ccc(-n2nc(-c3ccccc3O)nc2-c2ccccc2O)cc1` the “activity, negative = inhibition” value was 0.34% [at 23.6 µM]. With `COc1cc2c(cc1OC)C(C(C(=O)N(CCc1ccc(OC)c(OC)c1OC)CCc1ccc(OC)c(OC)c1OC)c1ccccc1)=NCC2` (stereo not given) the “activity, negative = inhibition” value was -1.37% [at 23.6 µM]. In the case of `O=C(O)C1(C(=O)O)CCC1.[NH2-].[NH2-].[Pt+2]`, the “activity, negative = inhibition” value is reported as 6.88% [at 23.6 µM]. `O=[N+]([O-])c1ccc(NCCO)c(OCCO)c1` was tested, and the “activity, negative = inhibition” value was -1.14%. For `Cc1ccc(C(=O)Oc2ccc(C(O)CNC(C)(C)C)cc2OC(=O)c2ccc(C)cc2)cc1` (stereo not given), the “activity, negative = inhibition” value was -0.43% [at 23.6 µM]. `CCOC(=O)C1=C[C@]2(CC)CCCN3CCc4c(n1c1ccccc41)[C@@H]32` was tested, and the “activity, negative = inhibition” value was -0.0561% [at 23.6 µM]. `O=C(NCCO[N+](=O)[O-])c1cccnc1` was tested, and the “activity, negative = inhibition” value was -1.99% [at 23.6 µM]. With `Nc1ccc(N)c2c1C(=O)c1ccccc1C2=O` the “activity, negative = inhibition” value was -5.82%. In the case of `CNC(=O)CN(CCN(CCN(CC(=O)[O-])CC(=O)NC)CC(=O)[O-])CC(=O)[O-].O.[Gd+3]`, the “activity, negative = inhibition” value is reported as -3.85% [at 23.6 µM].

Source: PubChem BioAssay (Tox21)
On the % scale 0 is the no-effect control and ±100 the full control effect.
